Measured values as given in PubChem BioAssay.
Where “and” joins values, the source holds several entries; their conditions need not be identical. Equal entries are not always repeated. Values without a mark were called inactive.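 The calls were made as follows, unless noted: active = superoxide response below 65% of plate, a cut near 3 SD across the whole screen; inactive = the rest.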

target: Integrin beta-1 (Homo sapiens) + Integrin alpha-4 (Homo sapiens) (UniProt P13612+P05556); assay: alpha4beta1 integrin LIBS antibody binding reduction – U937 cells, HUTS-21 mAb, flow cytometry, validation set, VLA-4 allosteric modulator project, pilot screen (AID 2674;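 active = inhibition above 50%, about 3 SD of the validation set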;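 also: antibody binding induced by the VLA-4 ligand LDV present at three times its Kd; 0% = LDV ligand with antibody and no compound and 100% = antibody without LDV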); conditions: HUTS-21 LIBS mAb binding, at 6.7 µM, stronger effect = higher value, binding induced by LDV ligand
Sequence (P05556 whole entry, looked up): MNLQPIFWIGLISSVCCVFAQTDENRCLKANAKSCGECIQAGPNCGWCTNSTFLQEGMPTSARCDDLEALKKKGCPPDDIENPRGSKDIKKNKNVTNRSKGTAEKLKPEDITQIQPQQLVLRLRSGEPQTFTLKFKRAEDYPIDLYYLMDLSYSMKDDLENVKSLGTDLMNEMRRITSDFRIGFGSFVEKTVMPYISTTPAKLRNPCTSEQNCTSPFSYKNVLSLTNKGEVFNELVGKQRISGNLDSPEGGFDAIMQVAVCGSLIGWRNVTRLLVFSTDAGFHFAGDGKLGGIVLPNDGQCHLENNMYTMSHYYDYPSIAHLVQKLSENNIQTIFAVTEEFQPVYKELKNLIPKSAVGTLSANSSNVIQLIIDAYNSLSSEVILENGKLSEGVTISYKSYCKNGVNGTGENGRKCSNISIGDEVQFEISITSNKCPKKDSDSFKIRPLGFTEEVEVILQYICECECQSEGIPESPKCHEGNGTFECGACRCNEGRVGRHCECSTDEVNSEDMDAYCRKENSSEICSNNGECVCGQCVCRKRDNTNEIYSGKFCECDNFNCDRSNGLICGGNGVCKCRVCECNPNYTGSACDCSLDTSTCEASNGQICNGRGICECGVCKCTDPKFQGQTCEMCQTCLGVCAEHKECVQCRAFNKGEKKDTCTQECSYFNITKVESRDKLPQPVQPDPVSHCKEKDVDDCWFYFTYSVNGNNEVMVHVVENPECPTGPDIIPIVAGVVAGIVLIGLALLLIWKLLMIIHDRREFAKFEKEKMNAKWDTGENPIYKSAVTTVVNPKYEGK
Sequence (P13612 whole entry, looked up): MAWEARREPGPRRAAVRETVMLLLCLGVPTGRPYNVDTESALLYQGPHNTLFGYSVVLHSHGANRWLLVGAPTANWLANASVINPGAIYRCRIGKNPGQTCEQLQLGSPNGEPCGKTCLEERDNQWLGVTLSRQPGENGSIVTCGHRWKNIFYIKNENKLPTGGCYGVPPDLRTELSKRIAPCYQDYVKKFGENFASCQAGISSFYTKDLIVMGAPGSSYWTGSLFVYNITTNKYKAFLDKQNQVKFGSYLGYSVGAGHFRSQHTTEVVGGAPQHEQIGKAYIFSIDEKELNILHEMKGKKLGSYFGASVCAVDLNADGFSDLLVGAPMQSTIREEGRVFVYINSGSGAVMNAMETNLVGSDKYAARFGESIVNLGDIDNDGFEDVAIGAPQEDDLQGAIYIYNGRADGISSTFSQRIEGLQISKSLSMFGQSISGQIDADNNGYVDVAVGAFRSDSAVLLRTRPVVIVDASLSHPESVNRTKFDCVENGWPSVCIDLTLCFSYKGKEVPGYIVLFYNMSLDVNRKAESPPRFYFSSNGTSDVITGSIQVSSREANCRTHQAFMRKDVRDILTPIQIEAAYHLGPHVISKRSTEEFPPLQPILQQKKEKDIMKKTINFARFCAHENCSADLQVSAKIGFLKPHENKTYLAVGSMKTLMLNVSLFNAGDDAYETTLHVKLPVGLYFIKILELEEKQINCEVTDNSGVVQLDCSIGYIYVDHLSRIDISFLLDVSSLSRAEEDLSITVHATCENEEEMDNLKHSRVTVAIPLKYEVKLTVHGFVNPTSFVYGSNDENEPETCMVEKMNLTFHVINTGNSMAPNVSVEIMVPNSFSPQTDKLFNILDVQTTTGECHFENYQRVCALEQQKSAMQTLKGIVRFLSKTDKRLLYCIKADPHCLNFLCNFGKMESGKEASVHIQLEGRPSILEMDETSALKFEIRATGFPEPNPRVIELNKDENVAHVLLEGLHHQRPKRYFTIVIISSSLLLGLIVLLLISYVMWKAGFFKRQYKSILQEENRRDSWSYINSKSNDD

Compound	inhibition
NS(=O)(=O)c1cc2c(cc1Cl)NC(C1C[C@H]3C=C[C@@H]1C3)NS2(=O)=O (stereo partly drawn)	-19.9%
CC(=O)NC1C(OCc2ccccc2)OC(COC(C)=O)C(OC(C)=O)C1OC(C)=O (stereo not drawn)	-44%
O=CNC1CCCc2c1[nH]c1ccc(Cl)cc21 (stereo not drawn)	-5.64%
O=C(O)CP(=O)(O)O	11%
Cc1cccc(Nc2ccccc2C(=O)O)c1C	4.84%
CC1(C)CC(NCc2ccccc2)CCO1 (stereo not drawn)	13.4%
Cc1ccccc1C(=O)NCC(=O)O	0.25%
CCOc1cc2c3c(c1)C(C)=CC(C)(C)N3C(=O)C2=O	35.1%
O=C(N1CCCC1)C12CC3CC(C1)CC(C(=O)N1CCCC1)(C3)C2	9.13%
O=C(NC(Nc1ccccn1)C(Cl)(Cl)Cl)c1ccccc1 (stereo not drawn)	-13.2%
COc1cc(NC(=S)NC(=O)c2cccs2)ccc1NC(=O)C(C)C	-14.1%
COc1ccc(CCN(C)CCCC(C#N)(c2cc(OC)c(OC)c(OC)c2)C(C)C)cc1OC (stereo not drawn)	11%
O=C1C(Cc2c[nH]c3ccccc23)NC(=S)N1Cc1ccccc1 (stereo not drawn)	8.29%
CC(C)(C)C(=O)NC(=S)NNC(=O)c1ccncc1	-7.08%
CCOC(=O)N1CCN(Cc2nc(Cc3cccc(F)c3)no2)CC1	-3.57%
C[C@@H]1C[C@H](Nc2ccccc2)c2ccccc2N1C(=O)c1cccnc1	3.67%
OC(CCN1CCCC1)(c1ccccc1)C1CCCCC1 (stereo not drawn)	0.64%
Cc1cc(Cl)cc2c1NC(=O)[C@]21[C@@H]2C(=O)N(Cc3ccccc3)C(=O)[C@@H]2[C@@H]2CCCN21	-232%
O=C(/C=C/c1ccco1)Nc1ccccc1C(=O)O	-31.9%
CC(C)c1ccc(/C=C/C(=O)O)cc1	7.76%

Compound	inhibition
CCN(CC)CC(=O)Nc1c(C)cccc1C	6.4% and 0.94%
CC1=C(C)C(=O)C(CCCCC#CCCCC#CCO)=C(C)C1=O	20.2%
COc1cc(C=NCC2OCCc3ccccc32)cc(OC)c1 (stereo not drawn)	-1.79%
CN(C)CCCN1c2ccccc2CCc2ccccc21	12%
COc1ccc2nc(S(=O)Cc3ncc(C)c(OC)c3C)[nH]c2c1 (stereo not drawn)	-13.2%
COc1ccc(CNCCC2(C(C)C)CCOC(C)(C)C2)cc1 (stereo not drawn)	-7.72%
COc1cccc(CN2C(=O)N(C(C)C)C(N(O)C(=O)NC(C)C)C2(C)C)c1OC (stereo not drawn)	-11.9%
Cc1ccc(S(=O)(=O)N[C@@H](Cc2ccccc2)C(=O)CCl)cc1	48.3%
COCCN(CCOC)Cc1c(C)[nH]c2c(C)c(C)ccc2c1=O	-2.43%
CCOC(=O)C(NC(=O)CCC(=O)Nc1ccc(S(N)(=O)=O)cc1)C(O)c1ccccc1 (stereo not drawn)	15.1%
Cc1ccccc1N1C(N)=NC(N)=NC1(C)C	-9.13%
CC1Cc2ccccc2N1NC(=O)c1ccc(Cl)c(S(N)(=O)=O)c1 (stereo not drawn)	3.14%
CC1=C(/C=C/C(C)=C/C=C/C(C)=C/C(=O)O)C(C)(C)CCC1	-2.82%
N/C(=N\OC(=O)/C=C/c1ccccc1)c1ccc(Br)cc1	-3.57%
CCOc1ccc(C(=O)C(C)=O)c(OCC)c1	-1.09%
COc1ccc(C=O)c(OC)c1	26.1%
CC1=NN(c2ccccc2)C(=O)C1	-14.5%
COCC1CCCN(Cc2cn[nH]c2-c2cc3ccccc3o2)C1 (stereo not drawn)	-14.1%
CC1(C)CC(=O)C(C2=NC(C)(C)Cc3ccccc32)=C(O)C1	-2.53%

test system: not listed separately; assay: calorie-restriction mimetic ROS inhibitors, yeast – validation compound set, pilot screen (AID 2706);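 also: yeast exposed to compound for one week at 30 degrees C before staining; 100% = mean of all compound wells on the same plate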; conditions: S. cerevisiae aging, superoxide DHE fluorescence; at 10 µM; stronger effect = lower value

Compound	superoxide response (% of plate)
NS(=O)(=O)c1cc2c(cc1Cl)NC(C1C[C@H]3C=C[C@@H]1C3)NS2(=O)=O (stereo partly drawn)	98.5%
CC(=O)NC1C(OCc2ccccc2)OC(COC(C)=O)C(OC(C)=O)C1OC(C)=O (stereo not drawn)	105%
O=CNC1CCCc2c1[nH]c1ccc(Cl)cc21 (stereo not drawn)	113%
O=C(O)CP(=O)(O)O	99%
Cc1cccc(Nc2ccccc2C(=O)O)c1C	87.1%
CC1(C)CC(NCc2ccccc2)CCO1 (stereo not drawn)	94.9%
Cc1ccccc1C(=O)NCC(=O)O	102%
CCOc1cc2c3c(c1)C(C)=CC(C)(C)N3C(=O)C2=O	108%
O=C(N1CCCC1)C12CC3CC(C1)CC(C(=O)N1CCCC1)(C3)C2	104%
O=C(NC(Nc1ccccn1)C(Cl)(Cl)Cl)c1ccccc1 (stereo not drawn)	91.6%
COc1cc(NC(=S)NC(=O)c2cccs2)ccc1NC(=O)C(C)C	113%
COc1ccc(CCN(C)CCCC(C#N)(c2cc(OC)c(OC)c(OC)c2)C(C)C)cc1OC (stereo not drawn)	86%
O=C1C(Cc2c[nH]c3ccccc23)NC(=S)N1Cc1ccccc1 (stereo not drawn)	104%
CC(C)(C)C(=O)NC(=S)NNC(=O)c1ccncc1	88.6%
CCOC(=O)N1CCN(Cc2nc(Cc3cccc(F)c3)no2)CC1	103%
C[C@@H]1C[C@H](Nc2ccccc2)c2ccccc2N1C(=O)c1cccnc1	95.6%
OC(CCN1CCCC1)(c1ccccc1)C1CCCCC1 (stereo not drawn)	93.8%
Cc1cc(Cl)cc2c1NC(=O)[C@]21[C@@H]2C(=O)N(Cc3ccccc3)C(=O)[C@@H]2[C@@H]2CCCN21	95.7%
O=C(/C=C/c1ccco1)Nc1ccccc1C(=O)O	124%
CC(C)c1ccc(/C=C/C(=O)O)cc1	99.5%

Compound	superoxide response (% of plate)
CCN(CC)CC(=O)Nc1c(C)cccc1C	87.6% and 113%
CC1=C(C)C(=O)C(CCCCC#CCCCC#CCO)=C(C)C1=O	77.4%
COc1cc(C=NCC2OCCc3ccccc32)cc(OC)c1 (stereo not drawn)	101%
CN(C)CCCN1c2ccccc2CCc2ccccc21	89.3%
COc1ccc2nc(S(=O)Cc3ncc(C)c(OC)c3C)[nH]c2c1 (stereo not drawn)	84.9%
COc1ccc(CNCCC2(C(C)C)CCOC(C)(C)C2)cc1 (stereo not drawn)	106%
COc1cccc(CN2C(=O)N(C(C)C)C(N(O)C(=O)NC(C)C)C2(C)C)c1OC (stereo not drawn)	84.9%
Cc1ccc(S(=O)(=O)N[C@@H](Cc2ccccc2)C(=O)CCl)cc1	100%
COCCN(CCOC)Cc1c(C)[nH]c2c(C)c(C)ccc2c1=O	99.3%
CCOC(=O)C(NC(=O)CCC(=O)Nc1ccc(S(N)(=O)=O)cc1)C(O)c1ccccc1 (stereo not drawn)	102%
Cc1ccccc1N1C(N)=NC(N)=NC1(C)C	96.3%
CC1Cc2ccccc2N1NC(=O)c1ccc(Cl)c(S(N)(=O)=O)c1 (stereo not drawn)	99.9%
CC1=C(/C=C/C(C)=C/C=C/C(C)=C/C(=O)O)C(C)(C)CCC1	93.6%
N/C(=N\OC(=O)/C=C/c1ccccc1)c1ccc(Br)cc1	107%
CCOc1ccc(C(=O)C(C)=O)c(OCC)c1	105%
COc1ccc(C=O)c(OC)c1	93.3%
CC1=NN(c2ccccc2)C(=O)C1	91%
COCC1CCCN(Cc2cn[nH]c2-c2cc3ccccc3o2)C1 (stereo not drawn)	98.3%
CC1(C)CC(=O)C(C2=NC(C)(C)Cc3ccccc32)=C(O)C1	103%
